Laboratory results published in ChEMBL document CHEMBL5724796, “Tm Shift (DSF) assay results for EUbOPEN Chemogenomics Library” (2024).
“And” between values parts separate entries of the source, which are not always exact repeats. Equal values may be shown once. Non-standard residues stand in square brackets, D forms with d. Residues, ends and D or L forms follow the SMILES beside them. Nle = CCCC[C@H](N)C(=O)O

The compounds below were run against Tyrosine-protein kinase ABL1 (Homo sapiens) (UniProt P00519). Conditions: Compound concentration 20.0 uM.
Sequence of Tyrosine-protein kinase ABL1 (Homo sapiens) (P00519 whole entry): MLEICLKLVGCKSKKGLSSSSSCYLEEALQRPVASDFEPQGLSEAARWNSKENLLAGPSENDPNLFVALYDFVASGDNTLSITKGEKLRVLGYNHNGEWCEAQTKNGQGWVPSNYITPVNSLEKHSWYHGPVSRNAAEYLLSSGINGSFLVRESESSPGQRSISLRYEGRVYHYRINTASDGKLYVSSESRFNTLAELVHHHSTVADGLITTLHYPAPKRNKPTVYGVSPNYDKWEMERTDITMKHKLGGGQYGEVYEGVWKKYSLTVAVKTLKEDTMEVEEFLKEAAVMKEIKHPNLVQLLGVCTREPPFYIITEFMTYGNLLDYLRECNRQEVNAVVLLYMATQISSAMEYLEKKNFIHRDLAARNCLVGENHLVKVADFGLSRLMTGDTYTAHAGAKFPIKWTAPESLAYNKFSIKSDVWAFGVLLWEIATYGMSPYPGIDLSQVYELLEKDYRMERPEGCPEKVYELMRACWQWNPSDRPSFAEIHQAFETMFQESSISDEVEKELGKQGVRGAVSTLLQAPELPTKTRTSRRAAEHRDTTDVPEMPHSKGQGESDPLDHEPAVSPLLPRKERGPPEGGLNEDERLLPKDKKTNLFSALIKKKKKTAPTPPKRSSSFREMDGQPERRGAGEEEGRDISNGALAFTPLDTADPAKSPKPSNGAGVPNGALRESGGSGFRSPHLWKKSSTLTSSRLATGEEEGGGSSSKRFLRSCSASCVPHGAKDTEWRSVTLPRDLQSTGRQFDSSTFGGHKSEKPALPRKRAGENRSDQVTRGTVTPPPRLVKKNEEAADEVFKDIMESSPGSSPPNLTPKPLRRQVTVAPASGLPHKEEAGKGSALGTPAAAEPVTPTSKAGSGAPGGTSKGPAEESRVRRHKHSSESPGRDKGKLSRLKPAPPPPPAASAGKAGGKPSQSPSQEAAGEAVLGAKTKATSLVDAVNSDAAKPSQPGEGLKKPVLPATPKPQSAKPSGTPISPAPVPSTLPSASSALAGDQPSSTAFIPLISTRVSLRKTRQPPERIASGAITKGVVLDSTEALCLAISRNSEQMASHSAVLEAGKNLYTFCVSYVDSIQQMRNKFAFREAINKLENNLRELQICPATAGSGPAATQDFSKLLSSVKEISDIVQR

| Structure (SMILES) | ΔTm |
| --- | --- |
| CCn1c(=O)c(C)cn(Cc2nnc(-c3ccc(F)c(OC)c3F)s2)c1=O | 0.22 °C |
| Cc1c(F)c(N)cc(C(=O)Nc2cc(-n3cc(C(=O)NCCCN4CCOCC4)nn3)ccc2N2CCN(C)CC2)c1Cl | 0.14 °C |
| N[C@@H](CCCCNC(=O)OCc1ccc([N+](=O)[O-])cc1)C(=O)N1CCCC1 | 0.09 °C |
| O=C(C1CC1)N1CC[C@@H](Cc2n[nH]c(=O)n2-c2ccc(-c3ccc4occc4c3)cc2)C1 | 0.72 °C and 0.71 °C |
| CN(CCC(Oc1ccc(-c2ccccc2)cc1)c1ccc(F)cc1)CC(=O)O (stereo not given) | 0.52 °C |
| O=C(Oc1cccc(F)c1OC(=O)c1cccc(O)c1)c1cccc(O)c1 | 0.98 °C |
| N=C(N)SCc1ccc(CN2C(=O)C(=O)c3cc(C(F)(F)F)ccc32)cc1 | -0.91 °C |
| Cc1ccnc(NS(=O)(=O)c2ccc(NC(=O)Nc3ccc(S(=O)(=O)Nc4nccc(C)n4)cc3)cc2)n1 | 0.29 °C |
| COCc1nc(C(F)(F)F)[nH]c1-c1cc(C(=O)N2CC(c3ccc(C#N)cc3)C2)c(C)cc1C | 0.13 °C |
| Cn1nc(C(C)(C)C)cc1C(=O)NC(Cc1cccc(Cl)c1)C(=O)NCC#N (stereo not given) | 0.37 °C |
| COc1cccc(OC)c1S(=O)(=O)Nc1noc2cc(Cn3cccn3)cc(OC)c12 | 0.73 °C |
| CNC(=O)Cn1cc(-c2ccc3c(c2)[C@H](F)C[C@]32NC(=O)N(CC(=O)N(Cc3ccc(F)cc3)[C@@H](C)C(F)(F)F)C2=O)cn1 | 0.95 °C |
| Cc1ccc([N+](=O)[O-])cc1S(=O)(=O)N(C)C | 0.7 °C |
| Nc1ccc(-c2cccs2)cc1NC(=O)c1ccc(NC=O)cc1 | 0.87 °C |
| CCCN(CCC)c1ccc(C=O)cc1Br | 0.01 °C |
| O=C(O)c1cccc(-c2ccc(-c3cn(C(=O)N4CCCCC4Cc4ccccc4)nn3)cc2)c1 (stereo not given) | -0.1 °C |
| CC(=O)N[C@@H](CC(C)C)C(=O)N[C@@H](CCC(=O)O)C(=O)N[C@@H](Cc1cnc[nH]1)C(=O)N[C@H](C=O)CC(=O)O (Ac-LEHD-aldehyde) | 0.07 °C |
| Cc1cc(N2C[C@@H](C)N[C@@H](C)C2)ncc1-c1ccc(-c2nc3c(ccn3C)c(=O)[nH]2)cc1 | 1.3 °C |
| O=c1[nH]c(N2CCC3(CC2)CN(CCO)c2cc(F)cc(F)c23)nc2c1CCCC2 | 0.43 °C |
| COc1cc2c(cc1-c1c(C)noc1C)[nH]c1nc(C)nc(-c3ccnc4ccccc34)c12 | 0.56 °C |

| Structure (SMILES) | ΔTm |
| --- | --- |
| O=S(=O)(O)c1ccc2cc(/N=N/c3cc(S(=O)(=O)O)c4cccnc4c3O)ccc2c1 | 0.53 °C |
| O=C(c1cc(Cc2n[nH]c(=O)c3ccccc23)ccc1F)N1CCN(C(=O)C2CC2)CC1 | 0.22 °C |
| CS(=O)(=O)N1CCN(C(=O)c2cnc3ccc(F)cc3c2-c2ccc(C3(C#N)CC3)cc2)CC1 | 0.07 °C |
| CN1CCN2c3c(cccc31)[C@@H]1CN(CCCC(=O)c3ccc(F)cc3)CC[C@@H]12 | -0.01 °C |
| CC(=O)N[C@@H](C)C(=O)N[C@@H](CCC(=O)O)C(=O)N[C@H](C(=O)N[C@@H](C=O)CC(=O)O)C(C)C | 0.22 °C |
| O=C(COc1ccc(-c2oc3cc(O)c(C(=O)O)cc3c2C#Cc2cccc(Cl)c2)cc1)NC1CC1 | 0.23 °C |
| Nc1ncnc2c1ncn2[C@@H]1O[C@H](C(=O)N2CCN(CC(=O)Nc3cccc4c3CNC4=O)CC2)[C@@H](O)[C@H]1O | 0.45 °C |
| CCCCN(Cc1ccc(C(=O)NO)cc1)C(=O)Nc1ccccc1 | 0.74 °C |
| OC[C@H]1O[C@@H](c2ccc(F)c(Cc3cc4ccccc4s3)c2)[C@H](O)[C@@H](O)[C@@H]1O | 0.51 °C |
| COc1cc(-c2cn(C)c(=O)c3cnccc23)cc(OC)c1CN(C)CC(=O)NCCOCCOCCNc1cccc2c1C(=O)N(C1CCC(=O)NC1=O)C2=O (stereo not given) | 0.07 °C |
| CCCC[C@@H](C=O)NC(=O)[C@H](CC(C)C)NC(=O)[C@H](CC(C)C)NC(C)=O (Ac-Leu-Leu-[Nle]-aldehyde) | 0.18 °C |
| Cc1cc(C)c(CNC(=O)c2cc(-c3ccc(N4CCN(C)CC4)nc3)cc3c2c(C)cn3C(C)C)c(=O)[nH]1 | 0.38 °C |
| C=CC(=O)Nc1cccc(-c2c[nH]cc2CN(C)CCN)c1 | 0.53 °C |
| CC(=O)N[C@@H](Cc1ccc(O)cc1)C(=O)N[C@H](C(=O)N[C@@H](C)C(=O)N[C@@H](CC(=O)O)C(=O)COC(=O)c1c(C)cccc1C)C(C)C | 0.26 °C |
| CC(=Cc1cc(C)ccc1C=C(C)C(=O)NC(=N)N)C(=O)N=C(N)N | 0.75 °C |
| Cc1cc(C(=O)N2CCN(C3CN(C(=O)c4ccc(-c5ccccc5)cc4)C3)CC2)no1 | 0.78 °C |
| CCC[C@H]1CNCc2c1[nH]c(=O)c(C#N)c2N1CCC2(CC1)CC2 | 0.01 °C |
| CN(CCOc1ccc(-c2ccc3c(c2)OCO3)cc1C(C)(C)C)CC(=O)O | 0.97 °C |
| Cc1ccc(NC2=CC(=O)c3sc(C)nc3C2=O)cc1 | 0.31 °C |
| CNCCC(Oc1ccccc1OC)c1ccccc1 (stereo not given) | 0.01 °C |

What follows are compounds tested against Bromodomain-containing protein 4 (Homo sapiens) (UniProt O60885). Conditions: Compound concentration 20.0 uM.

| Structure (SMILES) | ΔTm |
| --- | --- |
| CCn1c(=O)c(C)cn(Cc2nnc(-c3ccc(F)c(OC)c3F)s2)c1=O | -0.83 °C |
| Cc1c(F)c(N)cc(C(=O)Nc2cc(-n3cc(C(=O)NCCCN4CCOCC4)nn3)ccc2N2CCN(C)CC2)c1Cl | -3.1 °C |
| N[C@@H](CCCCNC(=O)OCc1ccc([N+](=O)[O-])cc1)C(=O)N1CCCC1 | -2.69 °C |
| O=C(C1CC1)N1CC[C@@H](Cc2n[nH]c(=O)n2-c2ccc(-c3ccc4occc4c3)cc2)C1 | -1.91 °C and -3.51 °C |
| CN(CCC(Oc1ccc(-c2ccccc2)cc1)c1ccc(F)cc1)CC(=O)O (stereo not given) | 2.4 °C |
| O=C(Oc1cccc(F)c1OC(=O)c1cccc(O)c1)c1cccc(O)c1 | -0.67 °C |
| N=C(N)SCc1ccc(CN2C(=O)C(=O)c3cc(C(F)(F)F)ccc32)cc1 | -2.92 °C |
| Cc1ccnc(NS(=O)(=O)c2ccc(NC(=O)Nc3ccc(S(=O)(=O)Nc4nccc(C)n4)cc3)cc2)n1 | -0.01 °C |
| COCc1nc(C(F)(F)F)[nH]c1-c1cc(C(=O)N2CC(c3ccc(C#N)cc3)C2)c(C)cc1C | -3.21 °C |
| Cn1nc(C(C)(C)C)cc1C(=O)NC(Cc1cccc(Cl)c1)C(=O)NCC#N (stereo not given) | -2.22 °C |
| COc1cccc(OC)c1S(=O)(=O)Nc1noc2cc(Cn3cccn3)cc(OC)c12 | -2.01 °C |
| CNC(=O)Cn1cc(-c2ccc3c(c2)[C@H](F)C[C@]32NC(=O)N(CC(=O)N(Cc3ccc(F)cc3)[C@@H](C)C(F)(F)F)C2=O)cn1 | -4.22 °C |
| Cc1ccc([N+](=O)[O-])cc1S(=O)(=O)N(C)C | -1.98 °C |
| Nc1ccc(-c2cccs2)cc1NC(=O)c1ccc(NC=O)cc1 | 2.75 °C |
| CCCN(CCC)c1ccc(C=O)cc1Br | -2.88 °C |
| O=C(O)c1cccc(-c2ccc(-c3cn(C(=O)N4CCCCC4Cc4ccccc4)nn3)cc2)c1 (stereo not given) | -2.23 °C |
| CC(=O)N[C@@H](CC(C)C)C(=O)N[C@@H](CCC(=O)O)C(=O)N[C@@H](Cc1cnc[nH]1)C(=O)N[C@H](C=O)CC(=O)O (Ac-LEHD-aldehyde) | -2.66 °C |
| Cc1cc(N2C[C@@H](C)N[C@@H](C)C2)ncc1-c1ccc(-c2nc3c(ccn3C)c(=O)[nH]2)cc1 | -0.52 °C |
| O=c1[nH]c(N2CCC3(CC2)CN(CCO)c2cc(F)cc(F)c23)nc2c1CCCC2 | -3.2 °C |
| COc1cc2c(cc1-c1c(C)noc1C)[nH]c1nc(C)nc(-c3ccnc4ccccc34)c12 | 11.5 °C |

| Structure (SMILES) | ΔTm |
| --- | --- |
| O=S(=O)(O)c1ccc2cc(/N=N/c3cc(S(=O)(=O)O)c4cccnc4c3O)ccc2c1 | -2.44 °C |
| O=C(c1cc(Cc2n[nH]c(=O)c3ccccc23)ccc1F)N1CCN(C(=O)C2CC2)CC1 | 15.7 °C |
| CS(=O)(=O)N1CCN(C(=O)c2cnc3ccc(F)cc3c2-c2ccc(C3(C#N)CC3)cc2)CC1 | 1.15 °C |
| CN1CCN2c3c(cccc31)[C@@H]1CN(CCCC(=O)c3ccc(F)cc3)CC[C@@H]12 | -0.67 °C |
| CC(=O)N[C@@H](C)C(=O)N[C@@H](CCC(=O)O)C(=O)N[C@H](C(=O)N[C@@H](C=O)CC(=O)O)C(C)C | -2.8 °C |
| O=C(COc1ccc(-c2oc3cc(O)c(C(=O)O)cc3c2C#Cc2cccc(Cl)c2)cc1)NC1CC1 | -1.93 °C |
| Nc1ncnc2c1ncn2[C@@H]1O[C@H](C(=O)N2CCN(CC(=O)Nc3cccc4c3CNC4=O)CC2)[C@@H](O)[C@H]1O | -1.31 °C |
| CCCCN(Cc1ccc(C(=O)NO)cc1)C(=O)Nc1ccccc1 | -1.81 °C |
| OC[C@H]1O[C@@H](c2ccc(F)c(Cc3cc4ccccc4s3)c2)[C@H](O)[C@@H](O)[C@@H]1O | -3.4 °C |
| COc1cc(-c2cn(C)c(=O)c3cnccc23)cc(OC)c1CN(C)CC(=O)NCCOCCOCCNc1cccc2c1C(=O)N(C1CCC(=O)NC1=O)C2=O (stereo not given) | -1.54 °C |
| CCCC[C@@H](C=O)NC(=O)[C@H](CC(C)C)NC(=O)[C@H](CC(C)C)NC(C)=O (Ac-Leu-Leu-[Nle]-aldehyde) | -2.71 °C |
| Cc1cc(C)c(CNC(=O)c2cc(-c3ccc(N4CCN(C)CC4)nc3)cc3c2c(C)cn3C(C)C)c(=O)[nH]1 | -2.02 °C |
| C=CC(=O)Nc1cccc(-c2c[nH]cc2CN(C)CCN)c1 | -1.27 °C |
| CC(=O)N[C@@H](Cc1ccc(O)cc1)C(=O)N[C@H](C(=O)N[C@@H](C)C(=O)N[C@@H](CC(=O)O)C(=O)COC(=O)c1c(C)cccc1C)C(C)C | -2.81 °C |
| CC(=Cc1cc(C)ccc1C=C(C)C(=O)NC(=N)N)C(=O)N=C(N)N | -2.96 °C |
| Cc1cc(C(=O)N2CCN(C3CN(C(=O)c4ccc(-c5ccccc5)cc4)C3)CC2)no1 | -2.08 °C |
| CCC[C@H]1CNCc2c1[nH]c(=O)c(C#N)c2N1CCC2(CC1)CC2 | -1.65 °C |
| CN(CCOc1ccc(-c2ccc3c(c2)OCO3)cc1C(C)(C)C)CC(=O)O | -3.79 °C |
| Cc1ccc(NC2=CC(=O)c3sc(C)nc3C2=O)cc1 | -1.66 °C |
| CNCCC(Oc1ccccc1OC)c1ccccc1 (stereo not given) | -1.45 °C |
